# PubChem BioAssay (NCATS)
# Values joined by “and” are separate entries in the source; they are usually repeats but may differ in a detail not shown here. Identical values can stand only once. Records with an inconclusive call do not appear. Values without a mark were called inactive. Active and inactive are the calls of the source. Calls come from the whole dose curve; as a rule, active = well fitted curve in the direction sought with a large enough effect; inconclusive = small, poorly fitted or top-dose-only effect, or another doubt; inactive = no such curve, though single readings can be large or run the other way.
# Test: qHTS Assay for Identifying Gametocytocidal Compounds (AID 743244);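 for max response: actives lower the fluorescent signal which means gametocytes are killed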
# Conditions: P. falciparum 3D7 stage III-V gametocytes, alamarBlue, 72 h; max response: hits give low values
# Description: Malaria cases and deaths have dropped 50% in 29 countries since 2000 due to the combined effects of long-lasting insecticidal bednets, indoor residual spraying, and artemisinin-based combination therapies (ACTs). This success has raised hopes for malaria eradication and consequently stimulated interest in developing new reagents that block gametocyte transmission such as novel and safe gametocytocidal drugs. However, previous drug development efforts have focused primarily on the asexual parasites that cause symptoms, but not malaria transmission. Consequently, patients can remain infectious for weeks after the clearance of asexual parasites and clinical symptoms. To be transmitted from person to person via a mosquito, the parasites must switch from asexual to sexual development and produce male and female gametocytes. Malaria gametocytes consist of five stages (I, II, III, IV and V). The late stage gametocytes (III, IV and V) are difficult to be cultured in vitro and the long lifespan of mature gametocytes allows them being transmitted from host to mosquitoes unless they are completely eliminated by gametocytocidal agents. To identify gametocytocidal compounds which are capable of killing late stage P. falciparum gametocytes, a high throughput gametocyte viability assay was employed. This assay uses oxidoreduction indicator, alamarBlue, as a general measure of metabolic activity of gametocytes. Within live cells, the nonfluorescent resazurin is reduced to resorufin, a bright red fluorescence dye. Fluorescence decreases upon treatment of gametocytocidal compounds. P. falciparum gametocyte (3D7 strain) was used in this study.
# The 1536-well gametocycidal viability assay was based on the previous method of Tanaka et al. Stage III-V gametocytes were tested against three compound libraries, including 4265 compounds from NCGC pharmaceutical collection, 400 from Malaria Box library, and 550 from an internal collection of kinase inhibitors. Briefly, 2.5 ul/well incomplete medium was dispensed into each well of 1,536-well plates using the Multidrop Combi followed by 23 nl compound transferring using the NX-TR Pintool (WAKO Scientific Solutions, San Diego, CA). Then, 2.5 ul/well of gametocytes was dispensed with a seeding density of 20,000 cells/well using the Multidrop Combi. The assay plates were incubated for 72 h at 37C with 5% CO2. After addition of 5 ul/well of 2X AlamarBlue dye (Life Technologies, cat. no. DAL1100), the plates were incubated for 24 h at 37C with 5% CO2 and then were read in a fluorescence detection mode (Ex = 525 nm, Em = 598 nm) on a ViewLux plate reader (PerkinElmer).
# % is set by controls: 0 for no effect and ±100 for the full control effect; potency is the fitted concentration of half-maximal effect.
Structure (SMILES),max response,Potency
CCCN1CCC[C@@H]2Cc3[nH]ncc3C[C@H]21,-4.72% and 8.32% and 17.4%,
NCC1(CC(=O)O)CCCCC1,10.3%,
CC(=O)[C@H]1CC[C@H]2[C@@H]3CC[C@H]4C[C@H](O)CC[C@]4(C)[C@H]3C(=O)C[C@]12C,-4.24% and 9.55%,
Clc1ccc(CCC(Cn2ccnc2)Sc2c(Cl)cccc2Cl)cc1 (stereo not given),,7.94 µM (active)
CCC(C(N)=O)N1CCCC1=O (stereo not given),-7.9%,
OCCOc1ccccc1,3.27% and 3.36%,
CN(C)CCc1ccc(O)cc1,-0.843%,
CCOC(=O)C1(c2ccccc2)CCN(CCC(C#N)(c2ccccc2)c2ccccc2)CC1,18.9% and -7.07%,
OCCN1CCN(CCCN2c3ccccc3Sc3ccc(C(F)(F)F)cc32)CC1,,11.2 µM (active)
C[C@]12CC[C@H]3[C@@H](CCC4=CC(=O)CC[C@@H]43)[C@@H]1CC[C@@H]2OC(=O)CCc1ccccc1,0.188%,
CCC(COC(=O)c1cc(OC)c(OC)c(OC)c1)(c1ccccc1)N(C)C (stereo not given),10.7%,
Clc1ccc(COC(Cn2ccnc2)c2ccc(Cl)cc2Cl)cc1 (stereo not given),,10 µM (active)
O=c1c(O)c(-c2ccc(O)c(O)c2)oc2cc(O)cc(O)c12,43.6% and 2.58% and 14.8%,
C[C@@H]1[C@@H](CC(C[C@H]2O[C@@H]3O[C@]4(C)CC[C@@H]5[C@H](C)CC[C@@H]([C@H]2C)[C@@]35OO4)C[S+](=O)([O-])c2ccc(COC(=O)N(C)C)cc2)O[C@@H]2O[C@]3(C)CC[C@H]4[C@H](C)CC[C@@H]1[C@@]24OO3 (stereo not given in full),,0.0023 µM (active)
O=C1NCN(c2ccccc2)C12CCN(CC1COc3ccccc3O1)CC2 (stereo not given),-1.23% and 22.3%,
C[C@@H]1[C@@H](C(=O)C[C@H]2O[C@@H]3O[C@]4(C)CC[C@@H]5[C@H](C)CC[C@@H]([C@H]2C)[C@@]35OO4)O[C@@H]2O[C@]3(C)CC[C@H]4[C@H](C)CC[C@@H]1[C@@]24OO3,,0.0066 µM (active)
O=C(O)C(=O)c1cn(Cc2ccccc2)c2ccc(-c3ccc(OC(F)(F)F)cc3)cc12,14.9%,
O=C1CC[C@@]2(O)[C@H]3Cc4ccc(O)c5c4[C@@]2(CCN3CC2CC2)[C@H]1O5,19%,
CCCN1CCC[C@@H]2Cc3nc(N)ncc3C[C@H]21,3.72% and 1.86%,
O=C(O)c1ccc2[nH]cc(CCCCN3CC=C(c4ccccc4)CC3)c2c1,-6.11%,

Structure (SMILES),max response,Potency
CC(O)(CS(=O)(=O)c1ccc(F)cc1)C(=O)Nc1ccc(C#N)c(C(F)(F)F)c1 (stereo not given),4.22% and -26.1%,
c1ccc(C2CC2)c(OCC2=NCCN2)c1,-3.84% and 23.7%,
c1ccc2c(c1)Nc1ccccc1S2,,22.4 µM (active) and 28.2 µM (active)
CN1C[C@H](CNC(=O)OCc2ccccc2)C[C@@H]2c3cccc4c3c(cn4C)C[C@H]21,-4.3%,
Cc1ncc(CNC(=O)N(CCCl)N=O)c(N)n1,-1.52% and 11.3%,
O=c1[nH]c2ccccc2n1CCCN1CCC(n2c(=O)[nH]c3cc(Cl)ccc32)CC1,-7.84% and 21.7%,
C=C1C[C@@H]2[C@H](CC[C@]3(C)C(=O)CC[C@@H]23)[C@@]2(C)C=CC(=O)C=C12,-0.643%,
CC(C)(C)NCC(O)c1cc(Cl)c(N)c(Cl)c1 (stereo not given),-5.19%,
CNC(=O)c1ccc(N2C(=S)N(c3ccc(C#N)c(C(F)(F)F)c3)C(=O)C23CCC3)cc1F,-1.03%,
COc1ccc(C(=O)c2c(C)n(CCN3CCOCC3)c3ccccc23)cc1,6.23% and 9.75%,
CCN(C(C)=O)c1cccc(-c2ccnc3c(C#N)cnn23)c1,4.87%,
CC(CCc1ccccc1)NC(C)C(O)c1ccc(O)cc1 (stereo not given),2.74% and 19.3%,
NN=C(N)N,9.75% and 23.5%,
COc1ccc(C(CN(C)C)C2(O)CCCCC2)cc1 (stereo not given),4.64% and 5.5%,
N[C@@H](Cc1ccc(N(CCCl)CCCl)cc1)C(=O)O,7.49%,
CCN(CC)CCOC(=O)C(O)(c1ccccc1)c1ccccc1,-7.9%,
NCCc1cc(O)c(O)cc1O,0.974%,
CN1CCN(C(=O)O[C@H]2c3nccnc3C(=O)N2c2ccc(Cl)cn2)CC1,-4.73%,
Cc1ccc2c(c1)C1CN(C)CCC1N2 (stereo not given),-7.38%,
C[C@]12CCC(=O)C(O)=C1CC[C@@H]1[C@@H]2CC[C@]2(C)C(=O)CC[C@@H]12,8.31% and 12.3%,
